PNC inhibitor = perinucleolar compartment assembly inhibition | PC3M PTB-GFP, PNC prevalence imaging, 16 h; active compounds read low | activity change (PNC), negative = inhibition, % at 10 µM | actives 3.1% (n = 140,000) | AID 2417;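 active means readout at or below -70, meaning at least 70% loss of cells showing the perinucleolar compartment, a nuclear body marking cancer cells; inconclusive means readout between -30 and a set limit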
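Compounds are pinned in duplicate onto adhered PC3M cells stably expressing GFP-tagged PTB and incubated 16 h at 37 C. Cells are then fixed, nuclei stained with Hoechst, and PNC-positive cells counted.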
IMPase cell inh = cell-permeable inhibitors of inositol monophosphatase (IMPase) | AID 901 | 120,000 tested, under 10 active | P97697 | CHO-M1 cells, IP1 accumulation, HTRF TR-FRET ratio | inhibition (IP1 accumulation), % at 46.1 µM; active means well fitted curve in the direction sought with a large enough effect in the signal ratio, not every such curve was filed as active; inconclusive means small, poorly fitted or top-dose-only effect, or a change in a side signal; inactive means no such curve, though single readings can be large or run the other way; the % refers to the signal ratio;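 further: cells stimulated with carbachol in lithium chloride buffer; higher means more IMPase inhibition seen as more IP1 and lower FRET ratio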
Target sequence (P97697 whole entry, looked up): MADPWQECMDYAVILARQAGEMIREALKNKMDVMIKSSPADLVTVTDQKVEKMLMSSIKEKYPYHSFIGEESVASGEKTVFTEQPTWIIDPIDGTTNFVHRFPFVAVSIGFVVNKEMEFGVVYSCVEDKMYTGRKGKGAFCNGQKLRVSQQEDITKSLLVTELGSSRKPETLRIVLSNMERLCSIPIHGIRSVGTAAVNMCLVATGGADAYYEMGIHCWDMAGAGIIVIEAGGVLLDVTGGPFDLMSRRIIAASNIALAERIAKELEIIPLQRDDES
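CHO-M1 cells (CHO stably expressing M1 receptor), compound up to 46 uM final, stimulated with carbachol (50 uM as added) in buffer with 50mM LiCl, pH 7.4, 30 min at 37C. Cytosolic IP1 read by TR-FRET; AC50 from Hill fits.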
ALDH1A1 block = inhibitors of human aldehyde dehydrogenase 1A1. P00352. Purified ALDH1A1, NADH fluorescence, propionaldehyde substrate. Potency, µM (titrated, usually from 75.3 µM), actives largely listed as inhibitors. actives 7.3% (n = 220,000)
HPGD block = blocks human HPGD enzyme activity; P15428; purified HPGD, NADH fluorescence kinetic, PGE2 substrate; Potency, µM, actives largely listed as inhibitors; actives 4.3% (n = 150,000)
Target sequence (P15428 whole entry, looked up): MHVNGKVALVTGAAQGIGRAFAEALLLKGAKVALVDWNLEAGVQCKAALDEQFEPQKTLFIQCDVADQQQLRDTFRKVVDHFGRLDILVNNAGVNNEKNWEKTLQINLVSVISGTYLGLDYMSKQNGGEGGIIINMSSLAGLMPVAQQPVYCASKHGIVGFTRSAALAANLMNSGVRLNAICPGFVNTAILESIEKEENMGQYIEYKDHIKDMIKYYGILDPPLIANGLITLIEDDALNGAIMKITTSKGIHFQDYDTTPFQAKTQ
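20 nM HPGD preincubated 15 min at room temperature with compound in 50 mM Tris-HCl pH 8, 0.01% Tween 20. Started with 1 mM NAD+ and 30 uM prostaglandin E2; NADH fluorescence (360/450 nm) read 5 times over 30-s intervals, last minus first.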
Luc counter = Kinase-Glo luciferase inhibition (counter-screen) | actives 0.28% (n = 200,000) | Kinase-Glo luciferase, ATP luminescence, 8 min | Potency, µM (highest dose often 38.3 µM), actives largely listed as inhibitors | Q27757; active means well fitted inhibition curve with a large enough effect; inconclusive means small, poorly fitted or top-dose-only effect; further: nearly all actives have a fitted effect of over 60% in size
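Compound is pinned into ATP-containing buffer (10 uM ATP, imidazole pH 7.2, 7 mM MgCl2). Kinase-Glo luciferase reagent is then added. Light output is recorded following an 8-min room-temperature incubation.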
Lamin A splicing = LMNA splicing modulation; Potency, µM (titrated, usually from 46.1 µM), hits mostly inhibitors; actives 0.01% (n = 200,000); HeLa LMNA splicing GFP/RFP minigene ratio, 48 h; active means well fitted inhibition curve with a large enough effect in the signal ratio, with a control signal flat, not every such curve was filed as active; inconclusive means small, poorly fitted or top-dose-only effect, or effect the other way, or a change in a side signal; the % refers to the signal ratio
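Read-out is the ratio of GFP to DsRed2 object intensity, acquired by 488 nm laser-scanning cytometry on HeLa lamin A-EGFP minigene reporter cells. Compound incubation 48 hrs at 37 °C in Opti-MEM with 2% FBS; DMSO 0.5% final.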
Each line names hits and unclear results; the compound was inactive in the other large screens. The list is not random: actives were taken first. Their share in the collection is about 10%. Unless noted, the call rests on the fitted dose curve; in most records, active means well fitted inhibition curve with a large enough effect (not every such curve was filed as active); inconclusive means small, poorly fitted or top-dose-only effect, or another doubt; inactive means no such curve, though single readings can be large or run the other way.

COc1ccc(N2CCN(C(=O)/C=C/c3ccco3)CC2)cc1	ALDH1A1 block 22µM, Lamin A splicing inconclusive (no result: PNC inhibitor, IMPase cell inh, HPGD block)
COc1cccc2cc(C(=O)N3CCCCC3C)c(=O)oc12 (stereo not given)	HPGD block 16µM
O=C(/C=C/c1ccc(Br)o1)NCCCN1CCOCC1	ALDH1A1 block 2µM (no result: PNC inhibitor, IMPase cell inh, HPGD block, Lamin A splicing)
CCn1c(=O)cc(SCC(=O)N2CCC(C)CC2)c2ccccc21	ALDH1A1 block 20µM, HPGD block 5µM
Oc1ccc(N=Nc2cccc(Cl)c2)cc1C=Nc1ccc(N2CCOCC2)cc1	ALDH1A1 block inconclusive
O=C(Cn1cnc2c(nnn2Cc2ccc(Cl)cc2)c1=O)OCc1ccccc1	ALDH1A1 block 13µM, HPGD block 13µM
CN(C)/N=C/c1c(O)ccc2ccccc12	HPGD block 32µM
Cc1c(C(=O)O)oc2ccc(S(=O)(=O)NC3CCCCCCC3)cc12	PNC inhibitor -113, ALDH1A1 block inconclusive (no result: IMPase cell inh)
CCc1c(C(=O)Nc2ccc(OC)cc2)[nH]c(C)c1C(C)=O	Lamin A splicing inconclusive
C/C(=N\NS(=O)(=O)c1ccc(C)cc1)c1ccc(Br)s1	ALDH1A1 block inconclusive
CCC(=O)NC(c1ccccc1OC)c1ccc2cccnc2c1O (stereo not given)	PNC inhibitor -100.0, Lamin A splicing inconclusive
CS(=O)(=O)N1CCC[C@@]2(CCN(C(=O)Nc3cccc(C#N)c3)C2)C1	none (no result: PNC inhibitor, IMPase cell inh, Lamin A splicing)
O=C(Cn1cnc2c(nnn2Cc2ccccc2)c1=O)c1ccc(Cl)cc1	none
CC(=O)OCC(=O)[C@@]1(O)CC[C@@H]2[C@H]3CCC4=CC(=O)CC[C@]4(C)[C@]3(F)[C@@H](O)C[C@@]21C	none (no result: PNC inhibitor)
O=C1C2Cc3c([nH]c4ccccc34)C(c3ccccc3)N2C(=O)C2Cc3c([nH]c4ccccc34)C(c3ccccc3)N12 (stereo not given)	none (no result: PNC inhibitor, IMPase cell inh, HPGD block, Luc counter, Lamin A splicing)
C[C@@H]1CC[C@]2(C(=O)O)CC[C@]3(C)C(=CCC4[C@@]5(C)C[C@@H](O)[C@H](O)[C@@](C)(CO)C5[C@H](O)C[C@]43C)C2[C@H]1C (stereo not given in full)	none (no result: PNC inhibitor, IMPase cell inh, Lamin A splicing)
COc1ccc(-c2csc(N)n2)cc1F	ALDH1A1 block 11µM (no result: PNC inhibitor, IMPase cell inh, HPGD block)
COc1ccc(CNc2ncnc3ccc(-c4c(C)noc4C)cc23)c(OC)c1	Lamin A splicing 2.8µM (no result: PNC inhibitor, IMPase cell inh, HPGD block, Luc counter)
CN(C)S(=O)(=O)c1ccc(Cl)c(NC(=O)COC(=O)CCSc2ccccc2)c1	ALDH1A1 block 25µM
N#Cc1c(NC(=O)CSc2ncnc3sccc23)oc(-c2ccco2)c1-c1ccco1	ALDH1A1 block 10µM, HPGD block inconclusive
Cn1cnc2cc(NC(=O)c3ccco3)ccc21	PNC inhibitor inconclusive
Cc1n[nH]c(=S)n1/N=C/c1ccc(-c2ccccc2[N+](=O)[O-])o1	ALDH1A1 block 14.1µM, HPGD block 14.1µM
COc1cccc(-n2c(SCC(=O)N3CCCc4ccccc43)nc3c([nH]c4ccccc43)c2=O)c1	none (no result: PNC inhibitor, IMPase cell inh, ALDH1A1 block, HPGD block, Luc counter)
C=C1CCC2C(CC2(C)C)C(=O)CCC1O (stereo not given)	none (no result: PNC inhibitor, IMPase cell inh)
O=S(=O)(Cc1ccccc1)/C1=C(\N2CCOCC2)CCCCCC1	ALDH1A1 block 13µM, Lamin A splicing inconclusive
Cc1cccc(-c2noc(-c3ccc(Cl)cc3[N+](=O)[O-])n2)c1	HPGD block 14µM, Lamin A splicing inconclusive (no result: IMPase cell inh)
COc1cc2oc(=O)c3c4c(cc5ccc(c1CCN(C)C)c2c53)OCO4	ALDH1A1 block inconclusive (no result: PNC inhibitor, IMPase cell inh, Lamin A splicing)
Cn1c(CCNC(=O)OC(C)(C)C)n[nH]c1=S	none
Nc1[nH]nc2nc3ccccc3cc12	none (no result: PNC inhibitor, IMPase cell inh, HPGD block, Lamin A splicing)
CCOc1c(Br)cc(C2C=C(C(=O)O)Nc3ncnn32)cc1OC (stereo not given)	none (no result: PNC inhibitor, ALDH1A1 block, HPGD block, Luc counter, Lamin A splicing)
CCCc1c(OCC(O)COc2ccc3c(=O)cc(C(=O)O)oc3c2CCC)ccc(C(C)=O)c1O (stereo not given)	HPGD block 17.8µM (no result: PNC inhibitor, IMPase cell inh, Lamin A splicing)
COc1ccc2c(=O)c3c(=O)n(Cc4ccco4)c(-c4ccccc4)nc3oc2c1	ALDH1A1 block 22µM
CCOc1ccc(/C=C2\SC(=S)NC2=O)cc1OC	ALDH1A1 block inconclusive, Lamin A splicing inconclusive (no result: PNC inhibitor, IMPase cell inh, HPGD block)
